Assay [1] is described as follows: NCI Yeast Anticancer Drug Screen. Data for the rad50 strain (AID 155).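 Further: 0% = growth of vehicle-only cultures of the same strain.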 The note with it: S. cerevisiae rad50 strain growth inhibition; at 50.0 µM; stronger effect = higher value. The procedure, abridged:
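Readout: growth inhibition relative to vehicle-treated cultures. Compound exposure was carried out in a genetically defined yeast strain deficient in DNA damage repair.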

Assay [2] in a line: NCI Yeast Anticancer Drug Screen. Data for the mec2-1 strain (AID 157). The note with it: S. cerevisiae mec2-1 strain, at 50.0 µM, stronger effect = higher value. In a few lines: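 Mutant yeast (mec2-1) grown with compound; growth inhibition relative to vehicle control reported.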
The nature of assay [3]: NCI Yeast Anticancer Drug Screen. Data for the sgs1 mgt1 strain (AID 161).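 Further: 0% = growth of cultures given vehicle only.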 To be noted: S. cerevisiae sgs1 mgt1 strain, at 50.0 µM, stronger effect = higher value. The procedure, abridged:
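Growth of a repair-deficient yeast mutant was monitored after compound treatment and expressed as inhibition relative to vehicle-treated cultures.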

A short description of assay [4]: NCI Yeast Anticancer Drug Screen. Data for the cln2 rad14 strain (AID 165).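 Further: 0% = growth equal to vehicle treated cultures.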 The note with it: S. cerevisiae cln2 rad14 strain, at 50.0 µM, stronger effect = higher value. In a few lines:
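Readout is yeast growth inhibition versus vehicle-treated controls, using a strain with cln2 and rad14 alterations exposed to compound.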

The nature of assay [5]: NCI Yeast Anticancer Drug Screen. Data for the bub3 strain (AID 167). The note with it: S. cerevisiae bub3 mutant strain, at 50.0 µM, stronger effect = higher value. The procedure, abridged:
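Readout: yeast growth inhibition, expressed relative to vehicle-only wells. The test organism is a mutant strain from a panel with lesions in DNA repair or checkpoint genes.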

The nature of assay [6]: NCI Yeast Anticancer Drug Screen. Data for the mlh1 rad18 strain (AID 175). To be noted: S. cerevisiae mlh1 rad18 strain growth inhibition; at 50.0 µM; stronger effect = higher value. In a few lines:
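Genetically defined yeast (DNA repair-deficient) exposed to compounds; growth inhibition determined relative to vehicle.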

This is part of a sample that, as a whole, favours compounds with a hit. Of some 79,000 tested, about 15% had one in any assay. Values without a mark were called inactive. Calls of active or inactive are those of the source. No stated cut-off is given here; in the data, active means growth inhibition above about 70%; inactive means the rest.

As to `C=CCNC(=S)Nc1cc(Cl)ccc1OC`, the growth inhibition is 6.15% in assay [1]; 8.45% in assay [2]; -2.45% in assay [3]; -5.45% in assay [4]; 1.2% in assay [5]; 7.1% in assay [6].

Regarding `COC(=O)C(Nc1ccc(OC)cc1)c1ccccc1` (stereo not given), the growth inhibition was -3.85% in assay [1]; -1.35% in assay [2]; -8.6% in assay [3]; -21.6% in assay [4]; 4% in assay [5]; -13.6% in assay [6].

For the compound `O=NNc1ccc(S(=O)(=O)c2ccccc2)cn1`, the growth inhibition in assay [1] is 49.1%; in assay [2] it was 13.9%; in assay [3], -27.9%; in assay [4], 12.1%; in assay [5], -26.6%; in assay [6] it was 5.2%.

As for `N#CC(C(=O)/C(=N\NC(N)=O)C(C#N)c1ccc(Cl)cc1)c1ccc(Cl)cc1` (stereo not given), the growth inhibition was -33.6% in assay [1]; -7.25% in assay [2]; -22.1% in assay [3]; 2.4% in assay [4]; -7.05% in assay [5]; -4.3% in assay [6].

Take `CCOc1ccc(OCC)c(N)c1`: the growth inhibition in assay [1] is -25.9%; in assay [2], 2.1%; in assay [3], -2.5%; in assay [4], -44%; in assay [5] it was 10.2%; in assay [6] it was -19.5%.

Consider `COc1ccc(CSC(=S)Nc2ccc(N=Nc3ccccc3)cc2)cc1`, for which the growth inhibition is 33.7% in assay [1]; 11.6% in assay [2]; 24.6% in assay [3]; 25.4% in assay [4]; -7.3% in assay [5]; 1.55% in assay [6].

Turning to `Cc1cc(C)c2nccc(/C=C/c3ccc(N(C)C)cc3)c2c1`, the growth inhibition in assay [1] was -15.3%; in assay [2], 0.4%; in assay [3] it was -15.5%; in assay [4] it was -27.2%; in assay [5], -19.4%; in assay [6], -6.95%.

On to `O=CC1N=C1c1ccccc1` (stereo not given), for which the growth inhibition in assay [1] was 9.4%; in assay [2], -0.05%; in assay [3], 0.65%; in assay [4] it was 18.3%; in assay [5] it was 25.9%; in assay [6], 16.1%.

As for `CCNc1cc2oc(=O)cc(C)c2cc1C`, the growth inhibition is -30.7% in assay [1]; -22.5% in assay [2]; -11.4% in assay [3]; 8.05% in assay [4]; -19% in assay [5]; -28.2% in assay [6].

Consider `O=C1C(O)=C(c2ccccc2)C12CSC1(CS2)C(=O)C(O)=C1c1ccccc1` (stereo not given), for which the growth inhibition in assay [1] is 4.45%; in assay [2], -1.55%; in assay [3], -12.9%; in assay [4], 5.4%; in assay [5], 6.05%; in assay [6], 17.3%.

Regarding `COC(=O)c1ccc(C(=O)OC)c(O)c1O`, the growth inhibition was 11.3% in assay [1]; 27.9% in assay [2]; 8.85% in assay [3]; -2.85% in assay [4]; 12.8% in assay [5]; 16.4% in assay [6].

On to `CCOc1ccccc1N(CCN(C)C)C(=O)C(c1ccccc1)c1ccccc1`, for which the growth inhibition was 20.9% in assay [1]; -18.7% in assay [2]; 1.05% in assay [3]; -7.7% in assay [4]; 25.6% in assay [5]; 31.8% in assay [6].

Turning to `O=[N+]([O-])c1ccc(N=Nc2c(O)c3ccccc3c3ccccc23)c([N+](=O)[O-])c1`, the growth inhibition was 46.6% in assay [1]; 10.3% in assay [2]; 27.9% in assay [3]; 25.9% in assay [4]; 6.1% in assay [5]; 23.2% in assay [6].

For `Clc1ccc(C=Nc2ccc3c(c2)Cc2ccccc2-3)c(Cl)c1`, the growth inhibition was -5.15% in assay [1]; -33.6% in assay [2]; -21.6% in assay [3]; -3.85% in assay [4]; -35.2% in assay [5]; -2.4% in assay [6].

As for `S=C(Nc1ccccc1)Nc1nc(-c2ccccc2)c(N=Nc2ccccc2)s1`, the growth inhibition is 29.8% in assay [1]; -1% in assay [2]; 4.05% in assay [3]; 10.1% in assay [4]; 12.9% in assay [5]; 2% in assay [6].

Turning to `COC1CC(NC(C)=O)C2OC(c3ccccc3)OCC2O1` (stereo not given), the growth inhibition in assay [1] was 4.35%; in assay [2] it was 11.2%; in assay [3], -10.2%; in assay [4], 6.1%; in assay [5], -3.45%; in assay [6], 4.45%.

Consider `CN(C)C=Nc1ccc2[nH]c3ccccc3c2c1`, for which the growth inhibition is -25.4% in assay [1]; -13.1% in assay [2]; -16.2% in assay [3]; 14.3% in assay [4]; 22.9% in assay [5]; 21.4% in assay [6].

In the case of `NC(=O)c1csc(NC2OC(CO)C(O)C(O)C2O)n1` (stereo not given), the growth inhibition in assay [1] was 23.1%; in assay [2], -8.8%; in assay [3] it was 0.05%; in assay [4], 14.8%; in assay [5], -0.25%; in assay [6], -0.05%.

For the compound `S=c1nn[nH]n1-c1cccc2ccccc12`, the growth inhibition was 4.7% in assay [1]; 1.9% in assay [2]; -4.65% in assay [3]; 2.6% in assay [4]; -10.8% in assay [5]; -3.8% in assay [6].

For the compound `C=C1CCC2[C@](C)(CCC[C@]2(C)C(=O)O)[C@@H]1CCc1ccoc1` (stereo not given in full), the growth inhibition in assay [1] was 70.8% (active); in assay [2], 59.9%; in assay [3] it was 73% (active); in assay [4], 77% (active); in assay [5] it was 73.8% (active); in assay [6], 78.8% (active).

The values above are taken from PubChem BioAssay (NCI).
